Autofluor 339: intrinsic fluorescence of library compounds, ex339/em460 – biochemical, MLSMR library, data from DPM-DC assay, artefact control, profiling panel; compound autofluorescence, ex339/em460 nm, NADH buffer; active compounds read high; 1 = no-compound wells, NADH background; fluorescence fold increase at 10 µM; actives 5.5% (n = 65,000); AID 709;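 active = at 10 µM, mean starting fluorescence two-fold or more over control wells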;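 also: signal is the first read of a kinetic run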
PMK inhibit: inhibitors of Streptococcus pneumoniae phosphomevalonate kinase; purified PMK, PK/LDH-coupled NADH absorbance 340 nm; inhibition, % at 10 µM; actives 0.49% (n = 65,000); AID 539;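 active = top-ranked compounds by inhibition in the single 10 µM screen, taking a fixed number of the strongest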;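 also: 0% = full reaction with DMSO carrier and 100% = background rate without enzyme reaction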
Abs 340nm: absorbance at 340 nm; compound absorbance at 340 nm, fold over control; fold change at 10 µM; 65,000 tested, under 10 active; AID 708;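 active = at 10 µM dose, initial 340 nm absorbance at least 2 fold that of control wells; inactive = change under 2 fold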;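 also: initial absorbance extrapolated from kinetic A340 decline of NADH oxidation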
NADH enzymes: inhibition of NAD/NADH coupling enzymes, library profiling; coupled PK/LDH NADH assays, four targets; IC50, µM (top dose mostly 10 µM), for the others: at the highest dose inhibition; actives 0.02% (n = 65,000); AID 774;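 active = single-dose screening hits from any of four coupled enzyme assays that gave an IC50 when retested across doses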;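 also: the DPM-DC format reads NADH fluorescence rather than 340 nm absorbance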
MK inhibit: S. pneumoniae mevalonate kinase inhibition | inhibition, % at 10 µM | actives 0.48% (n = 65,000) | purified MK, PK/LDH-coupled NADH absorbance 340 nm;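 active = ranked among the strongest by inhibition in the single 10 µM screen, a fixed top-ranked set picked for dose follow-up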
Spn DPM-DC inh: blocks S. pneumoniae diphosphomevalonate decarboxylase. actives 0.49% (n = 65,000). AID 556. purified DPM-DC, PK/LDH coupled NADH fluorescence. calls only at 10 µM;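 active = the 320 compounds with the highest percent inhibition in the single-dose primary screen, excluding strongly autofluorescent ones, cut at about 32% in these data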;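 also: kinetic rate of NADH fluorescence loss reporting ADP formed by the decarboxylase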
* = called active by the depositor; i = inactive; . = no result given; + = active, no number; [ ] = dose if it differs, or a comment. Hits are enriched below; roughly 6.8% of the tested compounds scored in any of these assays.

SMILES	Autofluor 339	PMK inhibit	Abs 340nm	NADH enzymes	MK inhibit	Spn DPM-DC inh
COCCN1C(=O)c2oc3cc(C)c(C)cc3c(=O)c2C1c1ccc(O)cc1 (stereo not given)	1	12	1	7%	9	i
Cc1ccc(CNc2oc(-c3cccs3)nc2C#N)cc1	3.6*	5	1.1	5%	5	.
CCOc1ccc(-c2nnc(N)o2)cc1	1.1	10	1	4%	2	i
Cc1ccc(S(=O)(=O)c2cc3c(=O)n4cc(C)ccc4nc3n(CC3CCCO3)c2=N)cc1 (stereo not given)	2.1*	1	1.1	8%	9	i
Cc1c(-c2cccs2)[n+](=O)c2c(n1[O-])CCCCC2	1.1	0	1.1	3%	8	i
O=c1oc2ccccc2c(O)c1CN1CCCCC1	1.1	11	1	4%	.	i
O=C(C1CC1)N1CCc2cc(Br)cc(S(=O)(=O)NCC3COc4ccccc4O3)c21 (stereo not given)	1.1	0	1	5%	11	i
C=CCOC(=O)COc1ccc2c(C)c(CC)c(=O)oc2c1	3.9*	7	1.1	9%	11	.
COc1cc2c(cc1OC)CN(S(=O)(=O)c1ccc3c(c1)OCCO3)CC2	1.1	1	0.97	4%	10	i
COc1ccc(NC(=O)c2oc3ccccc3c2NC(=O)C2CC2)cc1	1.4	7	1.1	5%	0	i
CCn1nc(NC(=O)c2ccncc2)c2cc3ccccc3nc21	1.2	0	1	3%	8	i
Cc1ccc(C)n1-c1ccc(N2CCOCC2)nc1	3.7*	1	1.1	5%	8	.
CCN(CC)CCCNc1oc(-c2ccc(OC)c(OC)c2)nc1C#N	3.9*	16	1.1	15%	13	.
OCCCCNc1cccc2ccccc12	3.7*	10	0.99	9%	8	.
COc1cc(OC)cc(-c2cc3nc4c(c(N5CCN(c6cnccn6)CC5)n3n2)CCCC4)c1	2.8*	0	1	1%	0	i
Cc1ccc(CN2C(=O)CCC2C(=O)NCCCN2CCCC(C)C2)cc1 (stereo not given)	1	7	0.98	3%	0	i
CCOCCCn1cnc2c(c1=O)c1nc3ccccc3nc1n2-c1ccc(C)cc1	1.2	12	1.1	9%	14	i
O=C(Cc1cn2ccsc2n1)OCc1ccccc1	1	13	0.98	7%	8	i
O=C(CN(Cc1ccc2c(c1)OCO2)C(=O)CNS(=O)(=O)c1ccccc1)NCc1ccco1	1.1	2	0.98	1%	6	i
c1ccc2c(NC3CCCC3)nnc(NC3CCCC3)c2c1	2.1*	14	1	4%	0	i
CCC(CO)NCc1ccc2c(c1)n(C)c(=O)n2C (stereo not given)	1.1	10	1	8%	13	i
CCOc1ccc(N2C(=O)CC(N)C2=O)cc1 (stereo not given)	1	2	1.1	6%	13	i
CCOC(=O)c1c(NC(=O)c2cc(C3CC3)on2)sc2c1CCCC2	2.1*	27*	1.1	14%	0	.
COc1ccccc1-c1nnc(NC(=O)c2ccc(S(=O)(=O)N(C)Cc3ccccc3)cc2)o1	3*	10	1	5%	6	.
O=c1c2cc(Cl)ccc2oc2nc3n(c(=O)c12)CCCS3	2.6*	7	1.1	11%	7	i
SMILES	Autofluor 339	PMK inhibit	Abs 340nm	NADH enzymes	MK inhibit	Spn DPM-DC inh
Cc1ccc(OCCSc2nnc(-c3ccncc3)n2C)cc1	1.1	11	1	4%	0	i
CC(C)(C)n1nnnc1C(c1cc2cc3c(cc2[nH]c1=O)OCO3)N1CCN(c2ccccc2)CC1 (stereo not given)	3*	6	1.1	13%	2	+
O=C1C(C=NCCCN2CCCC2=O)=C(O)c2ccccc21	1.1	12	1.1	7%	.	i
COc1ccc2nc(C)c3c(c2c1)OC(C)C3 (stereo not given)	1.7	0	1.1	2%	3	i
CN(CCc1ccccn1)Cc1ccc(Cl)cc1	1.1	0	1	20%	59*	i
COCCNc1oc(-c2ccccc2Cl)nc1C#N	1.7	6	1.1	8%	5	i
Oc1ccccc1Cn1c(-c2ccccc2O)nc2ccccc21	3.8*	11	1.1	9%	6	.
CCOC(=O)CSC1=Nc2ccccc2C2=NC(CC(=O)NCc3ccccc3)C(=O)N12 (stereo not given)	3*	9	1	10%	9	i
O=S(=O)(CCc1ccccc1)N1CCOCC1	1	14	1	7%	4	i
O=C(c1cc2c(s1)-c1ccccc1OC2)N1CCN(c2ccccn2)CC1	2.1*	0	1.1	4%	7	.
COc1cc2c(cc1OC)/C(=C/C(=O)N1CCOCC1)NC(C)(C)C2	2.5*	1	1	13%	6	+
Cc1ccc(C)c(N(CC(=O)NC2CCCCC2)C(=O)CCC(=O)Nc2ccccn2)c1	1.1	18	1	6%	0	i
COc1cccc(CN2CCN(C(=O)CC(C)C)CC2)c1	1	7	1.1	7%	61*	i
CCCCc1cc(=O)oc2cc(OCc3nn[nH]n3)c(Cl)cc12	2.5*	12	1.1	7%	3	i
CCc1nc(NC2CCCCC2)c(C#N)c2c1COC(C)(C)C2	1.8	7	1	4%	4	i
CCNc1ccc2c(Cl)cc(=O)oc2c1	2.9*	0	1	1%	i	.
CCOc1cc(CNc2ccc3[nH]c(=O)[nH]c3c2)ccc1OCC(=O)NC(C)(C)C	3.8*	3	1.1	7%	10	.
COC(=O)c1oc2nc(C)cc(C)c2c1N	3.9*	4	1.1	2%	0	.
CC(=O)NC1N=C(C)N(c2ccccc2)C1=O (stereo not given)	1.1	28*	1.1	9%	0	i
O=C(CCSc1nc(-c2ccco2)cc(C(F)(F)F)n1)N1CCN(c2ccccc2)CC1	1.1	3	1.1	1%	0	i
CCn1c(CC(C)C)n[nH]c1=S	1.1	3	1	16%	44*	i
COc1cc(OC)cc(C(=O)N2CCN(C(=O)c3cccc(F)c3)CC2)c1	1.1	8	1	6%	9	i
CCOC(=O)c1cnn2c(N)c(C#N)nnc12	1.1	1	1	1%	2	i

High-throughput results: PubChem, SRMLSC
